Assay results: PubChem BioAssay
Results filed as inconclusive are left out. Activity calls are given as the source filed them. Cut-off read from the data, not from the text of the source, unless noted: active = inhibition above about 30%; inactive = the rest.

Key:
[1] = Her2 expression decrease, cell viability multiplex – SKBR3 breast tumor cells, AlphaScreen, ATP viability, primary screen (AID 461;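 active = Her2 level under about 52% in both replicate screens, with viability over 70% of control, limit read from the data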;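 for Her2 level: lower value means less Her2 protein in the cells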;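 for viability: percent of carrier control wells set as 100% viability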); conditions: SKBR3 Her2 protein level, 18-24 h, measured here: SKBR3 viability, ATP luminescence, at 10 µM
[2] = biological target: Receptor tyrosine-protein kinase erbB-2 (Homo sapiens) (UniProt P04626); test: as above; conditions: 18-24 h, at 10 µM, stronger effect = lower value
Chain of Receptor tyrosine-protein kinase erbB-2 (Homo sapiens) (P04626 whole entry, looked up): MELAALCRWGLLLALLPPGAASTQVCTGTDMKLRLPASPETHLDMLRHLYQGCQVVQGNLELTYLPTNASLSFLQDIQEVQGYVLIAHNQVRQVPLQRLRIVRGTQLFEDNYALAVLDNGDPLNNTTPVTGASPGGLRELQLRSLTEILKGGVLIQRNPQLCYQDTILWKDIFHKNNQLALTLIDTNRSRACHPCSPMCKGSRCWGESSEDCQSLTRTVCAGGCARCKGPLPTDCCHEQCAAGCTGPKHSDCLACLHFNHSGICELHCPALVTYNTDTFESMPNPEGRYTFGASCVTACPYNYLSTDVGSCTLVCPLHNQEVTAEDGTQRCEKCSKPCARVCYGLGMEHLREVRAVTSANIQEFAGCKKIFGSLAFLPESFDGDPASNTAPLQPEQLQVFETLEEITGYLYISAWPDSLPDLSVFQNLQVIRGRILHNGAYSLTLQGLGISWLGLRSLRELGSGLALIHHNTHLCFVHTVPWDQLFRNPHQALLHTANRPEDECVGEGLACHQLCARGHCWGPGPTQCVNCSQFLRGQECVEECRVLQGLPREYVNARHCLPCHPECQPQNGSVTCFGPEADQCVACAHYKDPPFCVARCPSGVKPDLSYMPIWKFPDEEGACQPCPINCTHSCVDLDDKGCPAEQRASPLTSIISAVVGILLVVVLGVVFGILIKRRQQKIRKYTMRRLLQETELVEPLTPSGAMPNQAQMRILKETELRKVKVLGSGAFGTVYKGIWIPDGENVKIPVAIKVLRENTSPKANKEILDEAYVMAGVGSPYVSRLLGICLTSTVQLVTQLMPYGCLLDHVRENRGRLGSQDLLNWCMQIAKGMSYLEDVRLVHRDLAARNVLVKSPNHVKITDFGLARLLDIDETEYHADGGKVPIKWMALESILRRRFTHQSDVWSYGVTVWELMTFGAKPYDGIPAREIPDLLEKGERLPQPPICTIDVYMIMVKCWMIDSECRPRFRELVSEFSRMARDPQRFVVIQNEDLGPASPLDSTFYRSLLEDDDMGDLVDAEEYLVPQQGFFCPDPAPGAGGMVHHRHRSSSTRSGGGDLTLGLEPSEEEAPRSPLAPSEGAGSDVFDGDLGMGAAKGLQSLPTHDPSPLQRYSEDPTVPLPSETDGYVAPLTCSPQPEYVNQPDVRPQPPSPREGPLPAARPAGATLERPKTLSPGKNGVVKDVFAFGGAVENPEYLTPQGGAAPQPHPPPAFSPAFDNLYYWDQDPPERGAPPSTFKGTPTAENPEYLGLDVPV

[3] = reduced viability of SK-BR-3 breast cancer cells – cell-based, 24 h, human, pilot screen (AID 572;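 active = viability at or below 10% of carrier control in both of two separate runs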;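 note: compound exposure lasted between 18 and 24 h rather than exactly 24 h; 100% = carrier-treated control wells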); conditions: SK-BR-3 viability, CellTiter-Glo luminescence, at 10 µM, stronger effect = lower value
[4] = HUVEC growth inhibition – cell-based, human, primary screen (AID 575;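 active = viability at or below 30% in both replicate assays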;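 note: 100% = median of untreated cell wells with 0.1% DMSO on each plate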); conditions: HUVEC proliferation, CellTiter-Glo luminescence, 72 h; at 10 µM; stronger effect = lower value
[5] = H69AR cell proliferation blockers – human, duplicate replicates, primary screen (AID 580;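 active = viability at or under a set limit in both replicates, limit being median viability minus 3 SD, cut at about 48% in these data, passing the limit was not always enough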;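 note: 100% = mean luminescence of untreated wells and 0% = no signal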); conditions: H69AR lung tumor cells viability, ATP luminescence, 72 h; at 10 µM; stronger effect = lower value
[6] = MRP1 drug-resistance reversers in H69AR cells – cell-based, doxorubicin co-treatment, pilot screen (AID 601;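 active = viability loss from added drug above about 55%, and viability with drug at most 40%, in both replicates, limit read from the data, passing the limit was not always enough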); conditions: CellTiter-Glo, 72 h, at 10 µM; for differential viability (reversal): stronger effect = higher value
[7] = yeast transport mutant growth inhibition pilot in 384-well plates, post-Golgi transport modulator project (AID 636; in the data active = inhibition above about 31%); conditions: absorbance 615 nm, about 18 h, stronger effect = higher value
[8] = growth suppression of yeast trafficking mutant, preliminary HTS, modulators of trafficking downstream of Golgi apparatus project, 1536-format plate, OD 615 nm (AID 637); conditions: yeast transport mutant growth, absorbance 615 nm, 18 h; stronger effect = higher value
[9] = S. cerevisiae growth inhibition in permissive medium (OD615), pilot counter-assay for S. cerevisiae lifespan shortening project, permissive growth control (AID 705;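 active = growth inhibition above 25% in both replicates, a cutoff set 3 SD above the mean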); conditions: OD615, 24 h, at 10 µM, stronger effect = higher value
[10] = S. cerevisiae growth inhibition in restrictive medium, OD615, pilot screen, restrictive growth control, yeast lifespan reduction project (AID 706;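 active = growth inhibition above a set limit, 3 SD over mean compound inhibition, in both replicates, cut at about 43% in these data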;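 note: modified DeaD lifespan yeast strain shifted to restrictive glucose medium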); conditions: OD615, 48 h, at 10 µM, stronger effect = higher value
[11] = doxorubicin toxicity protection in MRP-1 cells – H69AR cells, CellTiter-Glo, duplicate, MRP-1 activator project, pilot screen (AID 807;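 active = viability increase at or above a cutoff of the median across tested compounds plus 3 SD, cut at about 8.5% in these data, passing the limit was not always enough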;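 note: compound pretreatment 18-22 h then 72 h combined with doxorubicin; 0% = doxorubicin alone and 100% = vehicle without doxorubicin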); conditions: H69AR viability with doxorubicin, CellTiter-Glo luminescence; at 10 µM; stronger effect = higher value
[12] = viability of HCT116 without oncogenic beta-catenin – human colon tumor cells, pilot screen (AID 823;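 active = cell viability at or below a set limit in both duplicate runs, the limit being the all-compound median minus 4 SD, cut at about 23% in these data, passing the limit was not always enough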;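 note: 0% = wells killed by 20 µM Hyamine and 100% = untreated DMSO cell wells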); conditions: HCT116 beta-catenin knockout viability, CellTiter-Glo, 60 h; at 10 µM; stronger effect = lower value
[13] = viability of PTEN-null HCT116 cells – cell-based, HCT116 clonal line, CellTiter-Glo, pilot screen (AID 824;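 active = viability at or below 27.92% in each of two runs, the all-compound median minus 4 SD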;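 note: 0% = 20 µM Hyamine control and 100% = vehicle cell control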); conditions: HCT116 PTEN-deleted viability, 60 h, at 10 µM, stronger effect = lower value
[14] = RAM pathway blockade in budding yeast – dse1pr::URA3 reporter, 5-FOA selection, pilot screen (AID 869;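 active = inhibition over a set limit, the all-compound mean plus 3 SD, in both replicate runs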;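 note: 0% = DMSO wells with no growth and 100% = 10 µM 1-NA-PP1 with full growth; RAM network block rescues cells from 5-FOA so hits raise OD615 growth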); conditions: S. cerevisiae dse1pr::URA3 5-FOA growth, OD615, 2 d; at 10 µM; stronger effect = higher value; strain carries analog-sensitive mutant Cbk1 kinase
[15] = RAM signaling pathway blockade in yeast – S. cerevisiae, Pdr1DBD-CYC8 efflux-inhibited sensitized strain, primary screen (AID 1298;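 active = RAM network inhibition above 8.4% in each of two replicates, 3 SD over the compound average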;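 note: 0% = DMSO untreated cells without growth and 100% = 10 µM 1-NA-PP1 full growth; higher means more yeast growth rescued from 5-FOA killing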); conditions: S. cerevisiae cbk1-as DSE1-URA3 strain, 5-FOA growth OD615, 2 d; at 50 µM; stronger effect = higher value
[16] = H69AR cells + 2 uM doxorubicin, measured here: viability with 2 uM doxorubicin, stronger effect = lower value
[17] = H69AR cells, compound alone cytotoxicity

Cc1ccc(N=Cc2ccc[nH]2)c(O)c1
81.9%: viability [6, 17]
96%: viability [1]
96.4%: viability [6, 16]
inactive: Her2 level [2] 88.5% | viability [3] 96% | viability [4] 76.8% | viability [5] 81.9% | differential viability (reversal) ([6]; H69AR cells + 2 uM doxorubicin) -14.5% | inhibition [7] -2.56% | inhibition [8] 0.5% | growth inhibition [9] -20.2% | growth inhibition [10] -5.83% | viability increase [11] -4.28% | viability [12] 71.8% | viability [13] 88.4% | inhibition [14] 1.36% | RAM network inhibition [15] 0.26%

COc1ccccc1C(=O)NCCc1nc2ccccc2n1C
118%: viability [1]
inactive: Her2 level [2] 83% | viability [3] 118% | viability [4] 119% | viability [5] 101% | differential viability (reversal) ([6]; H69AR cells + 2 uM doxorubicin) 5.79% | inhibition [7] -6.76% | inhibition [8] -3.67% | growth inhibition [9] -20.8% | growth inhibition [10] 0.505% | viability increase [11] 0.02% | viability [12] 105% | inhibition [14] 2.54% | RAM network inhibition [15] 5.39%
95%: viability [6, 16]
101%: viability [6, 17]

CCc1ccc(N2CC(C(=O)OCC(=O)NC3CCS(=O)(=O)C3)CC2=O)cc1 (configuration not stated)
103%: viability [6, 17]
99.5%: viability [6, 16]
inactive: Her2 level [2] 112% | viability [3] 100% | viability [4] 98.6% | viability [5] 103% | differential viability (reversal) ([6]; H69AR cells + 2 uM doxorubicin) 3.14% | inhibition [7] 3.12% | inhibition [8] 7.54% | growth inhibition [9] -17% | growth inhibition [10] 1.96% | viability increase [11] 1.23% | viability [12] 96.5% | inhibition [14] 0.795% | RAM network inhibition [15] 3.33%
100%: viability [1]

CCSc1oc(-c2ccco2)nc1S(=O)(=O)c1ccccc1
inactive: Her2 level [2] 93.5% | viability [3] 95% | viability [4] 93.3% | viability [5] 89.3% | differential viability (reversal) ([6]; H69AR cells + 2 uM doxorubicin) 2.04% | inhibition [7] -5.95% | inhibition [8] -8.33% | growth inhibition [9] -16.4% | growth inhibition [10] 11.4% | viability increase [11] -2.68% | viability [12] 92.7% | inhibition [14] 1.75% | RAM network inhibition [15] 1.2%
95%: viability [1]
87.2%: viability [6, 16]
89.3%: viability [6, 17]

COCc1nnc(NC(=O)c2ccc(S(=O)(=O)N(C)c3ccccc3)cc2)o1
85%: viability [1]
62.2%: viability [6, 16]
active: viability [5] 43.7%
inactive: Her2 level [2] 107% | viability [3] 85% | viability [4] 66.6% | differential viability (reversal) ([6]; H69AR cells + 2 uM doxorubicin) -18.5% | inhibition [7] -3.87% | inhibition [8] -2.17% | growth inhibition [9] 3.04% | growth inhibition [10] 9.5% | viability increase [11] -5.06% | viability [12] 29.7% | inhibition [14] 0.19% | RAM network inhibition [15] 4.65%
43.7%: viability [6, 17]

CC(C)C(NC(=O)c1ccc(S(=O)(=O)N2CCOCC2)cc1)c1nc2ccccc2[nH]1 (configuration not stated)
85.2%: viability [6, 16]
104%: viability [1]
82.2%: viability [6, 17]
inactive: Her2 level [2] 94.5% | viability [3] 104% | viability [4] 72.5% | viability [5] 82.2% | differential viability (reversal) ([6]; H69AR cells + 2 uM doxorubicin) -2.94% | inhibition [7] 1.95% | inhibition [8] -2.95% | growth inhibition [9] -13.7% | growth inhibition [10] -12.6% | viability increase [11] -5.63% | viability [12] 100% | inhibition [14] 2.71% | RAM network inhibition [15] 6.44%

O=C(OCC(=O)c1ccc[nH]1)c1ccc(S(=O)(=O)N2CCCCC2)cc1
97.8%: viability [6, 17]
94%: viability [1]
81%: viability [6, 16]
inactive: Her2 level [2] 98% | viability [3] 94% | viability [4] 90.9% | viability [5] 97.8% | differential viability (reversal) ([6]; H69AR cells + 2 uM doxorubicin) 16.8% | inhibition [7] -3.64% | inhibition [8] -6.17% | growth inhibition [9] -15.2% | growth inhibition [10] -4.03% | viability increase [11] -0.59% | viability [12] 99.8% | inhibition [14] 3.25% | RAM network inhibition [15] 3.17%

O=C(COC(=O)C1CC2C=CC1C2)Nc1ccc2c(c1)OC(F)(F)O2 (configuration not stated)
95.5%: viability [6, 16]
119%: viability [1]
94.3%: viability [6, 17]
inactive: Her2 level [2] 89.5% | viability [3] 119% | viability [4] 84.2% | viability [5] 94.3% | differential viability (reversal) ([6]; H69AR cells + 2 uM doxorubicin) -1.17% | inhibition [7] -1.95% | inhibition [8] -0.49% | growth inhibition [9] -9.33% | growth inhibition [10] 3.8% | viability increase [11] 3.74% | viability [12] 89.2% | viability [13] 96.2% | inhibition [14] 1.08% | RAM network inhibition [15] -2.17%

COc1cccc(N(C(C)=O)c2nc(C)cc(C)c2C#N)c1
95.3%: viability [6, 16]
104%: viability [6, 17]
102%: viability [1]
inactive: Her2 level [2] 87% | viability [3] 102% | viability [4] 96.1% | viability [5] 104% | differential viability (reversal) ([6]; H69AR cells + 2 uM doxorubicin) 8.34% | inhibition [7] -7.26% | inhibition [8] -1.59% | growth inhibition [9] -15.4% | growth inhibition [10] 9.36% | viability increase [11] -0.35% | viability [12] 109% | inhibition [14] 1.36% | RAM network inhibition [15] 2.39%

CCOCCCNC(=O)C(c1ccc(C)cc1)N(Cc1ccc2c(c1)OCO2)C(=O)c1cnccn1 (configuration not stated)
98%: viability [1]
inactive: Her2 level [2] 102% | viability [3] 98% | viability [4] 103% | viability [5] 98.7% | differential viability (reversal) ([6]; H69AR cells + 2 uM doxorubicin) -0.27% | inhibition [7] -5.34% | inhibition [8] 2.38% | growth inhibition [9] -5.46% | growth inhibition [10] 3.09% | viability increase [11] -2.67% | viability [12] 93.8% | inhibition [14] 1.83% | RAM network inhibition [15] 5.34%
98.7%: viability [6, 17]
98.9%: viability [6, 16]
